The record followed here is PubChem BioAssay (NCI).

Test in all cases: NCI-60 one-dose screen, 48 h (100 = growth as untreated, 0 = no growth, -100 = all killed)
Common to all, as to details: 10 µM unless noted

In assay [1] the test system is NCI-H23 lung.
The test system of assay [2] is NCI-H226 lung.
In assay [3] the test system is NCI-H322M lung.
Assay [4] deals with HOP-62 NSCLC.
Assay [5] concerns NCI-H460 lung.
In assay [6] the test system is HOP-92 NSCLC.
The test system of assay [7] is NCI-H522 lung.
The subject of assay [8] is A549/ATCC NSCLC.
In assay [9] the test system is 786-0 renal.
For assay [10], the system named is COLO 205 colon.
In assay [11] the test system is DU-145 prostate.
Assay [12] concerns K-562 leukemia.
In assay [13] the test system is MALME-3M melanoma.
The test system of assay [14] is MDA-MB-231 breast.
For assay [15], the system named is RXF 393 renal.
In assay [16] the test system is SF-268 CNS.
For assay [17], the system named is SF-539 CNS.
In assay [18] the test system is UACC-257 melanoma.
The test system of assay [19] is M14 melanoma.
In assay [20] the test system is SF-295 CNS.

The panel holds about 83,000 compounds, 20% with a hit somewhere; the sample as a whole holds those more often.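 Each cell line was grown in a 96-well plate and treated with one concentration of compound for 48 hours. Values below 10 were considered active.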 Values without a mark were called inactive. Active and inactive are the calls of the source.

Regarding `N=C1C=C(N)C(=O)c2ccccc21`, the growth in assay [1] was -82.3% (active); in assay [2] it was -63% (active); in assay [3] it was -88.4% (active); in assay [4], -94.3% (active); in assay [5], -67.8% (active); in assay [6] it was -38.8% (active). For the same molecule, the growth in [7] was -67% (active); in [8], -71.7% (active); in assay [9], -99.6% (active); in [10], -93.7% (active); in assay [11], -99.5% (active); in assay [12], -4.96% (active). The growth in assay [13] is -83.7% (active); in assay [14], -12.5% (active); in [15] it was -97.1% (active); in assay [16] it was -68.4% (active); in [17] it was -95.8% (active); in assay [18], -77.2% (active). Besides, in [19], the growth is -86.5% (active).
For the molecule `CCCCCCCCCCCC[S+](C)CC(=O)[O-]` (stereo unspecified), the growth in [1] is 25.9%; in [2] it was 44.3%; in assay [3], 89.4%; in [4], 38.7%; in assay [5], 54%; in assay [6] it was 30.7%. Further, the growth is 46.5% in assay [7]; 68.4% in assay [8]; 23.3% in assay [9]; 2.95% (active) in assay [10]; 54.8% in assay [11]; 30.7% in [12]. Further, the growth is 51.2% in [13]; 0.613% (active) in assay [15]; 30.6% in assay [16]; 38.6% in assay [20]; 53.7% in [17]; 56.7% in assay [18]. The growth in assay [19] is 43.7%.
As to `NC(=S)Nc1ccc2c(c1)Cc1ccccc1-2`, the growth was 83.1% in assay [1]; 77.8% in assay [2]; 89.2% in assay [3]; 84.2% in assay [4]; 94.8% in assay [5]; 63.9% in assay [6]. In addition, the growth in assay [7] was 62.9%; in [8], 72.5%; in assay [9], 115%; in assay [10], 98.2%; in assay [11] it was 108%; in [12], 82%. In addition, the growth in assay [13] is 88.4%; in assay [14], 69.5%; in assay [15] it was 102%; in assay [16], 90.5%; in assay [20], 98.7%; in assay [18], 69.9%. Besides, the growth in assay [19] was 99.7%.
As to `O=C1CSC(=S)N1Cc1cccnc1`, the growth in assay [1] was 101%; in assay [2], 109%; in assay [3] it was 85.7%; in assay [4] it was 78.4%; in [5] it was 106%; in [6], 83.9%. Moreover, the growth in assay [7] was 36.8%; in [8] it was 95.4%; in assay [9], 44.6%; in assay [10] it was 53.6%; in assay [11], 25%; in assay [12] it was 7.08% (active). For the same molecule, the growth is 102% in assay [13]; 106% in assay [14]; 107% in assay [16]; 120% in assay [20]; 93.6% in assay [17]; 59.5% in assay [18]. Further, the growth in assay [19] was 85.1%.
For `COc1ccc2nc3cc(Cl)ccc3c(NCCCCCN3CCCCC3)c2c1`, the growth in assay [1] was -49.1% (active); in assay [2], -39.8% (active); in assay [3], -34% (active); in assay [4], -31.6% (active); in [5], -62.9% (active); in [6] it was -56.4% (active). For the same molecule, the growth is -71.6% (active) in [7]; -33.1% (active) in assay [8]; -73.4% (active) in assay [9]; -89.4% (active) in assay [10]; -3.46% (active) in assay [11]; -13.9% (active) in assay [12]. Moreover, the growth was -84.7% (active) in assay [13]; -72.1% (active) in assay [15]; -36.4% (active) in [16]; 43.2% in assay [20]; -89.7% (active) in assay [17]; -74.8% (active) in assay [18]. In addition, in assay [19], the growth is -81.9% (active).
With `O=C(Cc1nc2cc(Cl)c(Cl)cc2nc1CC(=O)c1ccccc1)c1ccccc1`, the growth in assay [1] was 77.3%; in assay [2] it was 70.4%; in assay [3], 80.9%; in assay [4], 70.5%; in assay [5], 73.4%; in assay [6], 67.3%. Besides, the growth in [7] is 58.2%; in assay [8], 74.4%; in assay [9] it was 67.6%; in assay [10], 76.3%; in [11] it was 82.5%; in assay [12] it was 47.4%. Besides, the growth was 67.5% in assay [13]; 81.1% in [15]; 79.2% in [16]; 69.5% in assay [20]; 62.1% in assay [17]; 93.6% in assay [18]. Besides, in assay [19], the growth was 75.2%.
In the case of `Cc1nn(CCO)c(C)c1N=[N+]([O-])c1c(C)nn(CCO)c1C`, the growth is 87% in assay [1]; -28.5% (active) in assay [2]; 98.5% in [3]; 88.1% in assay [4]; 76.3% in [5]; -47.7% (active) in assay [6]. In addition, the growth in [7] is -78% (active); in assay [8] it was 50.5%; in [9], -82.3% (active); in [10], -85.6% (active); in assay [11], -9.05% (active); in assay [12], -31.8% (active). Besides, the growth in [13] was -59.9% (active); in [14] it was 98.6%; in assay [16], 81.3%; in [20] it was 100%; in assay [17], 89.1%; in assay [18], -56.2% (active). Besides, in assay [19], the growth was -61.6% (active).
For the molecule `O=C1C(=O)c2cccnc2-c2ncccc21`, the growth was -68.3% (active) in assay [1]; -28.7% (active) in assay [2]; 20.5% in assay [3]; -44.7% (active) in [4]; -57.3% (active) in assay [5]; -36.9% (active) in [6]. Further, the growth in assay [7] is 5.23% (active); in assay [8], 6.49% (active); in assay [9] it was -94.1% (active); in assay [10] it was -88.5% (active); in assay [11] it was -74% (active); in assay [12], -23.4% (active). Moreover, the growth is -12.6% (active) in [13]; -39.3% (active) in assay [14]; -94.5% (active) in assay [16]; 2.62% (active) in [20]; -97% (active) in assay [17]; 0.671% (active) in assay [18]. In addition, the growth in [19] is -92.6% (active).
As to `CCN1CCCC(Nc2cc(C)nc(/N=C(/N)Nc3ccc(Cl)c(Cl)c3)n2)C1` (stereo unspecified), the growth in assay [1] was 33.2%; in assay [2], 32.2%; in [3] it was -17.1% (active); in assay [4] it was -7.52% (active); in assay [5], -18.8% (active); in assay [6] it was -68.4% (active). Further, the growth was -69.5% (active) in assay [7]; -25.1% (active) in assay [8]; -82.7% (active) in assay [9]; -77.6% (active) in assay [10]; 30.3% in assay [11]; -69.2% (active) in assay [12]. Moreover, the growth in assay [13] is -70.6% (active); in assay [14], -56.6% (active); in assay [15], -81.3% (active); in [16], -54.4% (active); in assay [17], -73.7% (active); in [18] it was -84.9% (active). For the same molecule, the growth in assay [19] was -77.9% (active).
